In all, about 310,000 compounds went through this assay and about 3,300 (1.1%) were called active.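 The calls were made as follows: active = B-score under library mean minus 3 SD, initial fluorescence not abnormally high, positive integrated signal ratio; inactive = the rest.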 Only a selection was taken, and actives are over-represented in it overall.
Molecular target: Short transient receptor potential channel 6 (Mus musculus) (UniProt Q61143)
Assay: mouse TRPC6 channel inhibitors, primary screen, cell-based, HEK293, membrane potential dye (AID 2553);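 as to B-score: B-score derived from integrated fluorescence ratio over the kinetic read; more negative B-score means stronger inhibition of depolarization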
Settings: ACh-evoked depolarization, at 10 µM; active compounds read low

Short transient receptor potential channel 6 (Mus musculus), sequence (Q61143 whole entry, looked up): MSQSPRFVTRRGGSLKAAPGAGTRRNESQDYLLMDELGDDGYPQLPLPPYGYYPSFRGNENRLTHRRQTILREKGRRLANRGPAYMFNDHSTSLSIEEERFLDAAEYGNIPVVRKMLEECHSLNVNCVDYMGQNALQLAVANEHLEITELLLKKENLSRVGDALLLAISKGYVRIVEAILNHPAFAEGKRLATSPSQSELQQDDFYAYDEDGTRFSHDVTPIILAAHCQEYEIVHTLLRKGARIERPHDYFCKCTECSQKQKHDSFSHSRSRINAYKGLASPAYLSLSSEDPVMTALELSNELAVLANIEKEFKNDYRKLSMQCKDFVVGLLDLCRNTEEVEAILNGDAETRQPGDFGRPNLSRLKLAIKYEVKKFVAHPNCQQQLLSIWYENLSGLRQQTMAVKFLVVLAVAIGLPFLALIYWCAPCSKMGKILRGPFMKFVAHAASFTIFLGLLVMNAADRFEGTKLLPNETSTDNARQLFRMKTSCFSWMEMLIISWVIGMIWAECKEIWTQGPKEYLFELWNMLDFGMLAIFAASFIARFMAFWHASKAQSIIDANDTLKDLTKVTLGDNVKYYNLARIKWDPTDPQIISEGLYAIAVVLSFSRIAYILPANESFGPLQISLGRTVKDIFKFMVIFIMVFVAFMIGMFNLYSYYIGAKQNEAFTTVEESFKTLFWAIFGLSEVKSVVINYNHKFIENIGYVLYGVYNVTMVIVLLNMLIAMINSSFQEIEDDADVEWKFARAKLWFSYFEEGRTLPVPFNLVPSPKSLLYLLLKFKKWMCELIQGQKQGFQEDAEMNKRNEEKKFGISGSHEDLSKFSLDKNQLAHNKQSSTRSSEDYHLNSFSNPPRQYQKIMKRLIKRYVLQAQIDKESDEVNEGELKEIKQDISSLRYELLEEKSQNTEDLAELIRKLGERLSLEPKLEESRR

B-score, inactive:
COC(=O)c1c(-c2cccs2)csc1NC(=O)CSc1ncnc2sc(C)c(C)c12
COc1ccccc1NS(=O)(=O)N(C)C
c1ccc(-c2cnc(CN3CCN(c4ccccc4)CC3)o2)cc1
COC(=O)Cn1c2ccc(C)cc2c2nc(C)sc21
O=C(COc1ccccc1)Nc1ccc(F)cc1
CCS(=O)(=O)N1CCC(C(=O)N2CCN(c3ccccc3)CC2)CC1
CCC(=O)NC(Nc1nc2ccc(C)cc2s1)(C(=O)OC)C(F)(F)F (stereo unspecified)
Cc1cc(Nc2ccc(C(=O)N3CCCCC3)cc2)c2cccc(C)c2n1
COCCn1cnc2c1c(=O)n(Cc1ccc(Br)cc1)c(=O)n2Cc1ccccc1
Cc1ccc(-c2nc(COC(=O)c3c(C)noc3C)cs2)cc1
COc1ccc(Cl)cc1C(=O)NNC(=S)NC(=O)/C=C/c1ccco1
CCN1CCC2(CCN(Cc3cn[nH]c3-c3ccc(OC)c(F)c3)C2)C1 (stereo unspecified)
COc1ccc(CCn2c(=N)c(C(=O)NCC3CCCO3)cc3c(=O)n4cccc(C)c4nc32)cc1OC (stereo unspecified)
CCN(CC)C(=O)CSc1ncnc2c1cnn2-c1ccccc1
Cc1ccc(C(O)P(=O)(OC(C)C)c2ccc(N(C)C)cc2)cc1 (stereo unspecified)
Cc1ccc2nc3c(cc(C(=O)NCCc4ccccc4)c(=N)n3CC3CCCO3)c(=O)n2c1 (stereo unspecified)
O=C(O)C(c1ccccc1)C1(O)CCCCC1 (stereo unspecified)
CC(C)(C)CN1CCNC(=O)C1CC(=O)NC1Cc2ccccc2C1 (stereo unspecified)
O=C(Nc1cccc(Cl)c1N1CCOCC1)c1cccnc1
CCOC(=O)/C=C/CN(C(=O)OC(C)(C)C)S(=O)(=O)N1CC=CC1
Cc1cc(S(=O)(=O)NCC(C)C)ccc1OCC(=O)NC1CC1
COc1ccccc1OCC(O)CN1CCOCC1 (stereo unspecified)
CCCCOc1ccc(NC(=O)[C@@H]2CCCN2C(=O)C2CCN(S(=O)(=O)c3ccc(C)cc3)CC2)cc1
C=CC1=C(C(=O)O)N2C(=O)[C@@H](NC(=O)/C(=N/OCC(=O)O)c3csc(N)n3)[C@H]2SC1
CC(C)c1ccc(S(=O)(=O)N2CCN(C(=O)c3ccc(N4CCCC4)c([N+](=O)[O-])c3)CC2)cc1
N=c1c2c3c(sc2ncn1N)CCCCC3
CCOC(=O)c1[nH]ncc1CN1CCCC(C(=O)c2ccc(OC)cc2C)C1 (stereo unspecified)
CC1CCN(c2ccc([N+](=O)[O-])c(SCCO)c2)CC1
CC(C)CCOc1ccc(C(=O)C[N+]2(C)CCOCC2)cc1
O=C(O)c1ccccc1C(=O)Nc1ccccc1[N+](=O)[O-]
CC(C)(C)NCC(O)COc1cccc2[nH]c(=O)[nH]c12 (stereo unspecified)
O=C(O)c1ccc(S(=O)(=O)N2CCOCC2)o1
CCOc1cccc(/C=N/NC(=S)NCCN2CCOCC2)c1O
CCCOc1ccc(Cn2ccnc2)cc1[N+](=O)[O-]
COCCNc1ccc(-c2n[nH]c(=O)c3ccccc23)cc1[N+](=O)[O-]
CCOc1cccc(/C(O)=C2/C(=O)C(=O)N(CCOC)C2c2ccncc2)c1 (stereo unspecified)
S=C(Nc1ccc(Cl)cc1Cl)N1CCCC1
O=C(N/N=C\C1CC=CCC1)c1ccc(Br)o1 (stereo unspecified)
COc1ccccc1C(=O)Nc1ccc(Nc2ccccc2)cc1
O=c1c(-c2ccc(Cl)cc2)[n+]([O-])c2ccccc2n1OCc1nc2ccccc2[nH]1
CCOc1cc(-c2conc2N)cc(OCC)c1OCC
CCN(CC)CCn1cnc2c1c(=O)[nH]c(=O)n2Cc1ccccc1
CN1CCN(c2ccc(NC(=O)c3ccccc3)cc2)CC1
C=CCNC(=O)c1ccccc1NC(=O)c1ccc(Cl)c(S(=O)(=O)Nc2cccc(C)c2C)c1
Cc1cc(NC(=O)CN2CCCCC2C)nc2c1c(=O)oc1ccccc12 (stereo unspecified)
OCCN1CCN(c2nnc(-c3ccccc3)c3ccccc23)CC1
COCC(C)NCc1cc(Br)ccc1OC (stereo unspecified)
C=CCOc1ccc(/C=C/C(=O)OCC(=O)NC2CCCCCC2)cc1
N=c1c2c3c(sc2ncn1N)CCCC3
CCn1c(SCC(=O)Nc2ccc(Br)cc2)nc2sc3c(c2c1=O)CCN(C)C3
COCCOC(=O)c1sc(=S)n(CCOC)c1N
Cc1ccccc1-n1nnnc1SCCCC(=O)c1ccc(F)cc1
Cc1cccc(-c2nc(Nc3ccc(O)cc3)c3ccccc3n2)c1
CCc1ccc(C(=O)NNC(=O)C2CCN(c3ncnc4sc(C)c(C)c34)CC2)cc1
Cn1c(=O)n(C)c2cc(S(=O)(=O)Nc3ccc(F)cc3)ccc21
CC(=O)c1c(O)cc2n(c1=O)-c1ccc(Cl)cc1C2(C)C
Cc1cc(C)c2oc(C(=O)Nc3ccc(S(=O)(=O)Nc4nccc(C)n4)cc3)cc(=O)c2c1
COc1ccc(NC(=O)C2CCN(S(=O)(=O)c3ccc4[nH]c(=O)oc4c3)CC2)c(OC)c1
Cc1ccc(NC(=S)N(CCCN2CCC(C)CC2)Cc2ccco2)cc1
CCC(C)(C)NC(=O)C(c1ccc(OC)cc1)N(C(=O)CCC(=O)Nc1cc(C)on1)c1ccc(OC)cc1OC (stereo unspecified)
Cc1c(CCOC(=O)c2cc([N+](=O)[O-])ccc2Cl)sc[n+]1CCCCS(=O)(=O)[O-]
C=C(C)c1cccc(C(C)(C)NC(=O)NC2CCCC2)c1
Cc1ccc(NC(=O)CCOc2ccccc2)cc1S(=O)(=O)Nc1ccccc1Cl
O=C(NCCN1CCOCC1)c1cc(-c2cccs2)nc2ccccc12
Cc1c(Br)ccc(NC(=O)COc2ccccc2C(N)=O)c1C
O=S(=O)(Nc1nccs1)c1ccc2c(c1)OCCO2
Cc1ccc(C(C(=O)NCC2CCCO2)N(C(=O)c2snc(C(N)=O)c2N)c2ccc(C(C)C)cc2)o1 (stereo unspecified)
Cc1c(-c2ccccc2)n[nH]c1C(=O)N=Nc1c(O)[nH]c2ccccc12
O=C(NCc1ccccc1Cl)C(=O)NCC1CCCN1S(=O)(=O)c1cccs1 (stereo unspecified)
COc1ccc(-c2cc(C3CCN(c4ncccc4[N+](=O)[O-])CC3)[nH]n2)cc1
COC(=O)c1ccc(CNC(=O)C2CCC(=O)N(Cc3ccccn3)C2)cc1 (stereo unspecified)
Cn1c(=O)n(C)c2cc(C(=O)Nc3ccc(Br)cc3)ccc21
Cc1nc(/N=C(\N)NC(=O)NC2CCCCC2)nc2ccccc12
Cc1cc2oc(=O)cc(CN3CCN(Cc4ccccc4)CC3)c2cc1C
Cc1ccc(S(=O)(=O)N(Cc2ccccc2)c2ccccn2)cc1[N+](=O)[O-]

B-score, active:
CN1CCN(c2nc(Nc3ccc(O)cc3)nc3ccccc23)CC1 -11.6
CN(C)c1cc(N)c2ccccc2n1 (tested in a mixture with another compound) -9.26
c1ccc(C2c3[nH]c4ccccc4c3CCN2Cc2cccn2-c2cccnc2)nc1 (stereo unspecified) -6.75
Cn1c(/C(C#N)=C2/CCCCCN2)nc2ccccc21 -6.04
CN(C)c1ccc(C2N(C)C(=O)c3ccccc3N2C)cc1 (stereo unspecified) -7.38
COc1ccccc1C1SCCN1C(=O)c1ccc([N+](=O)[O-])cc1 (stereo unspecified) -9.98
COc1ccc(Br)cc1/C=N/n1c(C)nnc1C -5.36
CC(C)c1ccc(NC(=O)Cn2ncc3ccccc32)cc1 -5.5
Cc1nn(Cc2ccc(C(=O)N3N=C(C(F)F)CC3(O)C(F)F)cc2)c(C)c1[N+](=O)[O-] (stereo unspecified) -5.19
CCCc1cc(=O)oc2c(C)c(O)c(CN3CCCCC3)cc12 -5.62
O=C(NC(Nc1nc2ccc([N+](=O)[O-])cc2s1)(C(F)(F)F)C(F)(F)F)c1ccccc1 -10.2
O=C(Nc1cccc(Cl)c1)Nc1ccccc1NS(=O)(=O)c1cccs1 -5.11
Cn1c(=O)n(C)c2cc(C(=O)Nc3ccc4c(c3)OCO4)ccc21 -7.03
CC(C)c1ccc(OCC(O)Cn2cnc3ccccc32)cc1 (stereo unspecified) -9.55
COc1ccc(C(=O)C2CCCN(Cc3cccn3-c3ccccn3)C2)c(C)c1 (stereo unspecified) -12.5
CCc1ccc(-c2cc(C(=O)NN3CCN(C)CC3)c3ccccc3n2)cc1 -5.25
CCOc1nc(NCCN2CCOCC2)nc(Nc2ccc(C)cc2)n1 -5.49
Cc1nc(C(=O)NCc2ccccc2)sc1C1(C)CC(c2cccnc2)=NO1 (stereo unspecified) -5.44
CCc1ccc(OCC(=O)N(Cc2ccccc2)C2CCS(=O)(=O)C2)cc1 (stereo unspecified) -6.07
CCCC(=O)Nc1ccc(C(=O)NCCCn2ccnc2)cc1 -6.02
CCCCCCCCCCOC(=O)C[N+](C)(C)CC1CCCCC1O (stereo unspecified) -9.01
